# Screening data from PubChem.
# Shown are actives, neighbours in structure and some others; about 21% of the full set was active somewhere.
# D3 ag: agonists of human D3 dopamine receptor; max activation, %; 410,000 tested, 0.58% active; D3R DiscoveRx beta-arrestin cells, luminescence, 90 min; P35462; in the data active means max activation above about 30%; further: 0% is about no effect
#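 Agonist-mode cell screen: cells plated at 1500/well and incubated overnight at 37 °C, then exposed to library compounds for 90 min at 37 °C. Detection reagent was added for 30–60 min at room temperature, and luminescence was read.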
# DT40 TDP1 CPT: growth inhibition of DT40 Tdp1-/-;hTDP1 cells with camptothecin (screen for TDP1 inhibitors); chicken DT40 Tdp1-/-;hTDP1 cells + 20 nM CPT, ATP luminescence, 48 h; Potency, µM (highest dose often 46.2 µM), for inactives: at the top dose activity change, negative = growth inhibition, usual class: inhibitors; 420,000 tested, 12% active; further: potency means the concentration at half of the fitted maximal effect; on the % scale 0 is the no-effect control and ±100 the full control effect; nearly all actives have a fitted effect of over 55% in size
#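 Chicken DT40 Tdp1-/- cells complemented with human TDP1, 400 cells/well, exposed to compounds plus 20 nM camptothecin for at least 48 h at 37 C; viability read as ATP content by CellTiter-Glo luminescence.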
# IL1B secr inh: blocks inflammasome-driven IL-1 beta release; THP-1 LPS/ATP IL-1B secretion, AlphaLISA, 16 h; active compounds read low; activity change, % at 57.5 µM; 360,000 tested, 4.7% active; AID 743279; in the data active means activity change below about -50%; inconclusive means mostly about -30% to -49%; further: on the % scale 0 is the no-effect control and ±100 the full control effect
#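 Secreted IL-1B measured by AlphaLISA bead assay after 16 h compound exposure of THP-1 cells; compounds (final up to 57.5 uM) added 1 h before LPS (250 ng/mL) and ATP (1.25 mM) stimulation; lower signal means less secretion.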
# D3 antag: antagonists of human D3 dopamine receptor; 360,000 tested, 2.5% active; D3R cells, DiscoveRx beta-arrestin luminescence, antagonist mode; active compounds read low; max response, negative = inhibition, %; AID 652054; in the data active means max response below about -50%; inconclusive means no clear call, values can overlap the other calls; further: on the % scale 0 is the no-effect control and ±100 the full control effect
#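 Cells plated overnight at 1500 cells/well, then exposed to library compounds with dopamine controls for 90 minutes at 37 degrees C. DiscoveRx reagent added for 30–60 minutes at room temperature; luminescence read, quantitative HTS format.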
# DT40 TDP1 no CPT: qHTS for Inhibitors of human tyrosyl-DNA phosphodiesterase 1 (TDP1): qHTS in cells in absence of CPT; DT40 Tdp1-/- hTDP1 cells, no CPT, ATP luminescence, 48 h; Potency, µM (titrated, usually from 46.2 µM), without a hit: top-dose activity change, negative = growth inhibition, most hits filed as inhibitors; 420,000 tested, 15% active; AID 686978, 2013; further: potency means the concentration at half of the fitted maximal effect; on the % scale 0 is the no-effect control and ±100 the full control effect; nearly all actives have a fitted effect of over 55% in size
#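 Readout: luminescence from CellTiter-Glo after 30 min in the dark at RT. Cells: DT40 Tdp1-/- with stable hTDP1, 400/well. Exposure: compounds alone, ≥48 hr, 37 °C.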
# ClpP mod: qHTS Assay for Activators of ClpP; purified B. subtilis ClpP, FRET peptide cleavage, 20 min; Potency, µM (top dose mostly 57.5 µM), without a hit: at the top dose activity change, negative = active; ATP-dependent Clp protease proteolytic subunit (Bacillus subtilis (strain 168)), P80244; 340,000 tested, 1.9% active; active means well fitted falling curve with a large enough effect; inconclusive means small, poorly fitted or top-dose-only effect; inactive means no such curve, though single readings can be large or run the other way; further: potency means the concentration at half of the fitted maximal effect; the source files actives as falling curves though it sought activators and does not explain the sign; nearly all actives have a fitted effect of over 65% in size
# Target sequence (P80244 whole entry, looked up): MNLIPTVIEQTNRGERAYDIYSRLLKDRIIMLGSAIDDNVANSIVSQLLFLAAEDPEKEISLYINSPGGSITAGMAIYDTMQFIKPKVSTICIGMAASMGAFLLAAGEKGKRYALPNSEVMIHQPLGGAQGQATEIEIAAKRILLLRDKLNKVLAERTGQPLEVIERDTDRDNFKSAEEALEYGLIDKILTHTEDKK
#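 FRET quenching reversal measured ClpP activation: 10 microg/mL B. subtilis ClpP at pH 8 with the FRET-FV decapeptide, read at 430 nm after 320 nm excitation. The 20-min minus 0-min signal was scaled between DMSO/no-enzyme wells and ADEP (5.8 microM final).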
# * marks the source's active call; other numbers are inactive results; u = inconclusive; x = no result shown. Unless noted, the call rests on the fitted dose curve; in most records, active means well fitted inhibition curve with a large enough effect; inconclusive means small, poorly fitted or top-dose-only effect; inactive means flat fitted curve, though single readings scatter.
SMILES,D3 ag,DT40 TDP1 CPT,IL1B secr inh,D3 antag,DT40 TDP1 no CPT,ClpP mod
C=CCCC(=O)Nc1nc(C)c(-c2csc(Nc3ccccc3OC)n2)s1,3,6.5µM*,-22,27,7.3µM*,-29%
CCOc1ccc(S(=O)(=O)NCCC(=O)N2CCN(c3ccc(OC)cc3)CC2)cc1,0,u,-4,-2,21µM*,x
COc1ccc(NC(=O)c2ccc(CN3CCc4ccccc4C3)cc2)cc1OC,-15,u,28,-64*,-17%,1%
CCN(Cc1ccccc1)C(=O)c1cc(S(=O)(=O)N2CCOCC2)cn1C,5,-2%,-9,-2,-26%,-1%
CCOc1cc(N(CC)CC)ccc1/C=C(/C#N)c1nc2ccccc2[nH]1,-7,16µM*,u,-54*,10µM*,0%
Nc1cccc[n+]1C(c1ccnc2ccccc12)[n+]1ccccc1N,x,1.1µM*,x,x,1µM*,-22%
COc1ccc(-c2csc(NC(C)c3nc4cc(Cl)c(N5CCCCC5)cc4n3CCOCCO)n2)cc1 (stereo unspecified),-8,13µM*,-24,1,u,-4%
CCOC(=O)[C@@H]1[C@H]2COc3ccc(Br)cc3[C@H]2N2C(=O)N(c3ccc(C(F)(F)F)cc3)C(=O)[C@]12C,3,u,7,0,12µM*,-1%
CN(C)CCCOc1ccc2c(c1)Sc1ccccc1CC2=O,-47,u,-3,u,u,-6%
O=C(CNC1=NCCC1)c1ccc2c(c1)OCCO2,-3,u,9,16,18µM*,-12%
O=C(N/N=C/c1ccccc1O)c1cccc2ccccc12,4,5.8µM*,98,18,4.1µM*,19%
COc1ccc(-c2cc(C(=O)Nc3ccc(C#N)cc3)no2)cc1,7,4%,x,x,-16%,-30%
CCCCN(CC)C(=O)c1nn(C)c2c1CSc1ccccc1-2,-2,u,x,x,23µM*,-1%
Cc1c(NC(=O)c2ccc(Cl)cc2)cc(C(C)C)c(O)c1S(=O)(=O)c1ccc(Cl)cc1,7,u,x,x,u,-3%
COc1cc(-c2nnc(SCC(=O)N3CCCc4ccccc43)o2)cc(OC)c1OC,15,u,x,x,23µM*,-1%
CC(=O)N(C(C)=O)c1ccc2nc(C)[nH]c(=O)c2c1,1,-8%,9,7,-18%,-1%
O=C1Cc2cccc3cccc1c23,-4,-5%,43,-5,-9%,22µM*
CC(C)(CNc1ccc([N+](=O)[O-])cc1Cl)N1CCOCC1,4,-22%,20,-18,-19%,x
COc1cccc(CN(C)CC(=O)Nc2sc3c(c2C#N)CCC3)c1OC,18,-19%,-3,4,9%,1%
CCOC(=O)Cn1nc(C)c(NC(=O)COc2ccc([N+](=O)[O-])cc2)c1C,5,19%,11,-6,17%,x
COc1cc(NC(=O)Cc2cccs2)cc(OC)c1,4,u,-2,15,18µM*,1%
COc1ccc(Cn2ccnc2SCC(=O)Nc2ccccc2)cc1,0,-12%,0,-1,-12%,2%
